Results taken from PubChem BioAssay.
“And” between values parts separate entries of the source, which are not always exact repeats. Identical values can stand only once.
Further: test concentration not given here.

Assay: basal RPMI8226 mitochondrial membrane potential changes, profiling panel, cell-based, JC-1 fluorescence, 24 h, 100 nL compound (AID 1169)
Conditions: RPMI8226 myeloma, JC-1 mitochondrial potential fluorescence, higher = more signal
With `C=CCN(Cc1ccccc1)C(=O)C1N(CCOCCO)C(=O)C2C(C(=O)O)C3C=CC21O3` (centres undefined) the z-score was 0.747 and 0.0424.
For `C=CC[C@@H](O)c1ccc(O)c2ccccc12`, the z-score was -0.887 and -0.994.
`CO[C@@H]1C=CCC(=O)N2CCC[C@H]2C(=O)OC[C@H](C)C(=O)OC[C@H]1C` gave a z-score of -0.0289.
With `CN1C(=O)C2CC=C([C@H]3Oc4ccccc4S(=O)(=O)N4CCC[C@@H]34)CC2C1=O` (some centres undefined) the z-score was 0.439 and 0.341.
For `CCOC(=O)c1ccc(NC(=O)O[C@H]2[C@H](OC(=O)Nc3ccccc3)[C@@H](OC(=O)Nc3ccccc3)[C@@H](OC)O[C@@H]2CO)cc1`, the z-score was -0.464 and -0.37.
For `C=CCN(Cc1ccccc1)C(=O)C(c1cccs1)N(C(=O)/C=C\C(=O)O)c1c(Cl)cccc1CO` (centres undefined), the z-score was -0.917 and 0.247.
In the case of `CC(CO)N1C(=O)[C@@H]2C3C(=O)OCCC=C[C@H]3OC23C=CCN(CCN2CCOCC2)C(=O)[C@@H]13` (some centres undefined), the z-score is reported as -0.00565 and 0.13.
`CO[C@H]1COC(=O)CC=C[C@@H](C)COC(=O)[C@@H](OCc2ccccc2)C=C[C@@H]1C` showed a z-score of -0.442.
In the case of `CCCC[C@@H]1CN2[C@@H](CC[C@@H](C)[C@@H]2c2ccc(Br)cc2)C(=O)O1`, the z-score is reported as 0.266 and -0.0989.
In the case of `CCN1C(=O)[C@H]2[C@H]3[C@H](O)[C@H](O)CC(=NOC[C@@H](O)COCc4ccco4)[C@@H]3CC[C@H]2C1=O`, the z-score is reported as 0.0424 and 0.122.
For `C=CCN(CCCCC)C(=O)C(c1cccs1)N(C(=O)/C=C\C(=O)O)c1ccc(CCO)cc1` (centres undefined), the z-score was 1.26 and -0.556.
With `C=CCN(C(=O)C1N(c2c(Cl)cccc2CO)C(=O)C2C(C(=O)O)C3C=CC21O3)c1ccc(OC)cc1` (centres undefined) the z-score was -0.106 and -0.544.
With `C=CCN(CCCC)C(=O)C1N(C(C)(C)CO)C(=O)C2C(C(=O)O)C3C=CC21O3` (centres undefined) the z-score was 0.354 and 0.826.
For `C=C[C@@H](C)[C@@H](O)c1ccc(OCCO)cc1`, the z-score was -0.0815 and 0.346.
With `C=CCN(CCCCC)C(=O)C1N(C(C)(C)CO)C(=O)C2C(C(=O)O)C3C=CC21O3` (centres undefined) the z-score was 0.776 and 0.876.
With `CCOC(=O)[C@@H]1CC2O[C@]23C[C@@H]1C(=O)N1CCC[C@@H]1[C@H]3O[Si](C)(C)C(C)(C)C` (some centres undefined) the z-score was -0.387 and -0.407.
In the case of `CCOC(=O)C[C@H]1[C@H](OC(=O)c2ccccc2-c2ccccc2)[C@@H](NC(=O)Cc2ccc(OC)cc2)c2cc(OCCCO)ccc2N1C(=O)Cc1ccc(OC)cc1`, the z-score is reported as 0.846 and -0.309.
For `COC(=O)CC=C[C@@H](C)[C@@H](CO)NS(=O)(=O)c1ccc(C)cc1`, the z-score was -0.827 and 0.601.
For `C[N+](C)(C)CCCCCCNC(=O)[C@@H]1C[C@@H]2C(=O)N[C@@H](CCCC[N+](C)(C)C)C(=O)N2[C@@H]1c1ccc(O)cc1`, the z-score was -0.7 and 0.534.
In the case of `COC(=O)C1=C(C)N(Cc2ccccc2)C2=C3C(=O)CCC[C@@H]3[C@@](O)(C(=O)OC)C(=O)N2[C@@H]1c1ccccc1`, the z-score is reported as 0.0423 and -0.467.
With `O=C1C[C@]2(c3ccc([N+](=O)[O-])cc3)C(=O)N(Cc3ccccc3)c3cc(CO)ccc3[C@H]2N1C1CCCCC1` the z-score was -0.469 and -0.544.
In the case of `CC(C)=CCCC(C)=CCON=C1C[C@@H](O)[C@@H](O)[C@@H]2[C@@H]3C(=O)N([C@@H](C)c4ccccc4)C(=O)[C@@H]3CC[C@H]12`, the z-score is reported as 0.0351.
For `C[C@@H]1CC[C@H]2C(=O)NC[C@@H](O)CN2[C@H]1c1ccc(Br)cc1`, the z-score was -0.606 and 0.0684.
For `COc1ccc(O[C@H]2C=C[C@@H](c3ccccc3)O[C@@H]2COC(=O)CCC(C)=NO[C@H](C)c2cn([C@H](CO)Cc3ccccc3)nn2)cc1`, the z-score was 0.0444 and -0.196.
With `C=CCN(CCCC)C(=O)C(c1cccs1)N(C(=O)/C=C\C(=O)O)c1c(Cl)cccc1CO` (centres undefined) the z-score was 0.819 and 1.04.
For `CC(CO)N1C(=O)[C@@H]2C3C(=O)OCCC=C[C@H]3OC23C=CCN(c2ccc(Cl)cc2)C(=O)[C@@H]13` (some centres undefined), the z-score was 0.0601 and -0.811.
For `C=CCN(C(=O)C(c1cccs1)N(CCOCCO)C(=O)/C=C\C(=O)O)C(C)(C)C` (centres undefined), the z-score was 0.28 and -0.0177.
In the case of `C=C[C@H](OC)[C@@H](O)c1ccc(O)c(F)c1`, the z-score is reported as 0.675 and 0.679.
In the case of `CC(CO)N1C(=O)[C@@H]2C3C(=O)OCCC=C[C@H]3OC23C=CCN(C(C)(C)C)C(=O)[C@@H]13` (some centres undefined), the z-score is reported as 0.914 and -0.0183.

Assay: basal MM1S mitochondrial membrane potential changes, profiling panel, cell-based, JC-1 fluorescence, 24 h, 100 nL compound (AID 1170)
Conditions: higher = more signal
For `COC(=O)C1=C(C)N(Cc2ccccc2)[C@]23O[C@](C(=O)OC)(C(=O)N2[C@@H]1c1ccccc1)[C@@H](C(=O)OC)[C@H]3C(=O)OC`, the z-score was -0.142 and -0.237.
Molecule `CO[C@@H]1COC(=O)CC=C[C@H](C)COC(=O)[C@H](C)NC(=O)CC=C[C@H]1C` has a z-score of 0.955.
With `COC(=O)C1=C(C)N(Cc2ccccc2)C2=C(C(C)=O)[C@H](c3ccccc3)[C@@](O)(C(=O)OC)C(=O)N2[C@@H]1c1ccccc1` the z-score was -0.444 and 0.924.
For `C[N+](C)(C)CCCCNC(=O)[C@H]1C[C@H]2C(=O)N[C@@H](CCCC[N+](C)(C)C)C(=O)N2[C@H]1c1cccc(OCCO)c1`, the z-score was -0.199 and -0.118.
`CCOC(=O)NN=C1C[C@@H](O)[C@@H](O)[C@@H]2[C@@H]3C(=O)N(Cc4ccc5c(c4)OCO5)C(=O)[C@@H]3CC[C@@H]12` showed a z-score of -1.25.
For `C[N+](C)(C)CCCCNC(=O)[C@H]1C[C@H]2C(=O)N[C@@H](CCCC[N+](C)(C)C)C(=O)N2[C@H]1c1ccc(O)cc1`, the z-score was -0.588 and -0.423.
For `O=c1n(-c2ccccc2)c(=O)n2n1CC[C@@H]1C(=NOC[C@@H](O)COCc3ccco3)[C@H]3O[C@H]3[C@@H](O)[C@@H]12`, the z-score was 0.181 and -0.00804.
With `C=C[C@@H](C)[C@H](O)c1ccc(O)c2ccccc12` the z-score was -0.52 and 0.331.
In the case of `COC(=O)C1=C(C)N(Cc2ccccc2)C2=C(C(C)=O)C[C@@](O)(C(=O)OC)C(=O)N2[C@@H]1c1ccccc1`, the z-score is reported as -0.16 and -0.174.
With `CCC[C@@H]1C[C@@]1(CCC)[C@@H](NC(=O)c1ccc(-c2ccccc2)cc1)c1cccc(Cl)c1` the z-score was -0.647 and -1.16.
In the case of `C=CCN(CCCC)C(=O)C1N(CCOCCO)C(=O)C2C(C(=O)O)C3C=CC21O3` (centres undefined), the z-score is reported as 0.0912 and -0.0623.
With `C=CCN(Cc1ccccc1)C(=O)C1N(CCOCCO)C(=O)C2C(C(=O)O)C3C=CC21O3` (centres undefined) the z-score was 1.26 and -0.0145.
With `C=CC[C@@H](O)c1ccc(O)c2ccccc12` the z-score was -1.63 and -1.56.
In the case of `CO[C@@H]1C=CCC(=O)N2CCC[C@H]2C(=O)OC[C@H](C)C(=O)OC[C@H]1C`, the z-score is reported as 0.331.
With `CN1C(=O)C2CC=C([C@H]3Oc4ccccc4S(=O)(=O)N4CCC[C@@H]34)CC2C1=O` (some centres undefined) the z-score was 0.123 and -0.0296.
With `CCOC(=O)c1ccc(NC(=O)O[C@H]2[C@H](OC(=O)Nc3ccccc3)[C@@H](OC(=O)Nc3ccccc3)[C@@H](OC)O[C@@H]2CO)cc1` the z-score was -0.447 and -0.575.
With `C=CCN(Cc1ccccc1)C(=O)C(c1cccs1)N(C(=O)/C=C\C(=O)O)c1c(Cl)cccc1CO` (centres undefined) the z-score was -0.871 and -0.502.
With `CC(CO)N1C(=O)[C@@H]2C3C(=O)OCCC=C[C@H]3OC23C=CCN(CCN2CCOCC2)C(=O)[C@@H]13` (some centres undefined) the z-score was -0.137 and -0.0991.
`CO[C@H]1COC(=O)CC=C[C@@H](C)COC(=O)[C@@H](OCc2ccccc2)C=C[C@@H]1C` showed a z-score of -0.414.
For `CCCC[C@@H]1CN2[C@@H](CC[C@@H](C)[C@@H]2c2ccc(Br)cc2)C(=O)O1`, the z-score was 0.0213 and -0.396.
With `CCN1C(=O)[C@H]2[C@H]3[C@H](O)[C@H](O)CC(=NOC[C@@H](O)COCc4ccco4)[C@@H]3CC[C@H]2C1=O` the z-score was 0.104 and 0.0266.
In the case of `C=CCN(CCCCC)C(=O)C(c1cccs1)N(C(=O)/C=C\C(=O)O)c1ccc(CCO)cc1` (centres undefined), the z-score is reported as -0.138 and -0.377.
In the case of `C=CCN(C(=O)C1N(c2c(Cl)cccc2CO)C(=O)C2C(C(=O)O)C3C=CC21O3)c1ccc(OC)cc1` (centres undefined), the z-score is reported as 0.644 and 0.576.
In the case of `C=CCN(CCCC)C(=O)C1N(C(C)(C)CO)C(=O)C2C(C(=O)O)C3C=CC21O3` (centres undefined), the z-score is reported as -0.283 and -0.384.
With `C=C[C@@H](C)[C@@H](O)c1ccc(OCCO)cc1` the z-score was 0.287 and -0.925.
With `C=CCN(CCCCC)C(=O)C1N(C(C)(C)CO)C(=O)C2C(C(=O)O)C3C=CC21O3` (centres undefined) the z-score was 0.861 and 0.681.
With `CCOC(=O)[C@@H]1CC2O[C@]23C[C@@H]1C(=O)N1CCC[C@@H]1[C@H]3O[Si](C)(C)C(C)(C)C` (some centres undefined) the z-score was 0.781 and -1.86.
For `CCOC(=O)C[C@H]1[C@H](OC(=O)c2ccccc2-c2ccccc2)[C@@H](NC(=O)Cc2ccc(OC)cc2)c2cc(OCCCO)ccc2N1C(=O)Cc1ccc(OC)cc1`, the z-score was 1.46 and 0.00765.
With `COC(=O)CC=C[C@@H](C)[C@@H](CO)NS(=O)(=O)c1ccc(C)cc1` the z-score was -0.0943 and -0.285.
With `C[N+](C)(C)CCCCCCNC(=O)[C@@H]1C[C@@H]2C(=O)N[C@@H](CCCC[N+](C)(C)C)C(=O)N2[C@@H]1c1ccc(O)cc1` the z-score was -0.778 and -0.749.
In the case of `COC(=O)C1=C(C)N(Cc2ccccc2)C2=C3C(=O)CCC[C@@H]3[C@@](O)(C(=O)OC)C(=O)N2[C@@H]1c1ccccc1`, the z-score is reported as 1.36 and -0.505.
In the case of `O=C1C[C@]2(c3ccc([N+](=O)[O-])cc3)C(=O)N(Cc3ccccc3)c3cc(CO)ccc3[C@H]2N1C1CCCCC1`, the z-score is reported as -0.152 and -0.189.
In the case of `CC(C)=CCCC(C)=CCON=C1C[C@@H](O)[C@@H](O)[C@@H]2[C@@H]3C(=O)N([C@@H](C)c4ccccc4)C(=O)[C@@H]3CC[C@H]12`, the z-score is reported as -1.78.
For `C[C@@H]1CC[C@H]2C(=O)NC[C@@H](O)CN2[C@H]1c1ccc(Br)cc1`, the z-score was 0.0814 and -0.633.
In the case of `COc1ccc(O[C@H]2C=C[C@@H](c3ccccc3)O[C@@H]2COC(=O)CCC(C)=NO[C@H](C)c2cn([C@H](CO)Cc3ccccc3)nn2)cc1`, the z-score is reported as -0.704 and 0.182.
With `C=CCN(CCCC)C(=O)C(c1cccs1)N(C(=O)/C=C\C(=O)O)c1c(Cl)cccc1CO` (centres undefined) the z-score was -0.153 and -0.712.
For `CC(CO)N1C(=O)[C@@H]2C3C(=O)OCCC=C[C@H]3OC23C=CCN(c2ccc(Cl)cc2)C(=O)[C@@H]13` (some centres undefined), the z-score was 0.936 and -0.274.
In the case of `C=CCN(C(=O)C(c1cccs1)N(CCOCCO)C(=O)/C=C\C(=O)O)C(C)(C)C` (centres undefined), the z-score is reported as 0.987 and 0.588.
In the case of `C=C[C@H](OC)[C@@H](O)c1ccc(O)c(F)c1`, the z-score is reported as -0.0752 and -0.474.
With `CC(CO)N1C(=O)[C@@H]2C3C(=O)OCCC=C[C@H]3OC23C=CCN(C(C)(C)C)C(=O)[C@@H]13` (some centres undefined) the z-score was 0.157 and -0.365.
